An excerpt weighted towards active compounds, which were near 12% of everything screened.
G9a inh: blocks human histone lysine methyltransferase G9a. G9a H3K9 monomethylation, AlphaScreen, 2 h. 350,000 compounds, 8.8% hits. Q96KQ7. Potency, µM (series often up to 102 µM), for the others: top-dose activity, negative = inhibition, actives largely listed as inhibitors. AID 504332; note: % is set by controls: 0 for no effect and ±100 for the full control effect; nearly all actives have a fitted effect of over 75% in size
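Step 1: enzyme (final 20 nM) with compound, 15 min RT. Step 2: substrate peptide 500 nM and SAM 20 uM, 2 h RT. Step 3: anti-H3K9me1 antibody and AlphaScreen beads, 10 min, then plate read.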
L3MBTL1 block: blocks human L3MBTL1 | Q9Y468 | AlphaScreen L3MBTL1–H3K9me1 peptide binding | Potency, µM (doses to about 57.1 µM), inactives show top-dose activity, negative = inhibition, most hits filed as inhibitors | 230,000 compounds, 0.66% hits; note: % is set by controls: 0 for no effect and ±100 for the full control effect; nearly all actives have a fitted effect of over 60% in size
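Displacement of a biotinylated histone H3(1-15) peptide monomethylated at Lys9 (75 nM) from L3MBTL1 (50 nM) was measured by AlphaScreen after a 30 min room-temperature compound incubation; cefsulodin titration served as intraplate control.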
HP1b binding inh: HP1-beta chromodomain-methylated histone interaction inhibition; P83916; AlphaScreen HP1-beta / biotin-H3K9me3 peptide binding; Potency, µM (doses to about 114 µM), inactives show at the highest dose activity change, negative = inhibition, hits mostly inhibitors; 390,000 compounds, 0.56% hits; AID 540317; note: nearly all actives have a fitted effect of over 70% in size
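Compound inhibition of the preformed complex between 50 nM HP1-beta and 50 nM biotinylated H3K9me3 peptide was read by AlphaScreen. Buffer was PBS pH 7.4 with 0.01% Tween-20. Incubations ran 30 min at room temperature, with 10 ug/mL donor/acceptor beads.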
JMJD2A Tudor inh: inhibitors of human JMJD2A Tudor domain. AID 504339. 390,000 compounds, 4.4% hits. O75164. AlphaScreen JMJD2A-Tudor / H3K4me3 peptide binding. Potency, µM (doses to about 114 µM), without a hit: at the top dose activity change, negative = inhibition, most hits filed as inhibitors; note: % is set by controls: 0 for no effect and ±100 for the full control effect; nearly all actives have a fitted effect of over 50% in size
Target sequence (O75164 whole entry, looked up, the tested form may be a part): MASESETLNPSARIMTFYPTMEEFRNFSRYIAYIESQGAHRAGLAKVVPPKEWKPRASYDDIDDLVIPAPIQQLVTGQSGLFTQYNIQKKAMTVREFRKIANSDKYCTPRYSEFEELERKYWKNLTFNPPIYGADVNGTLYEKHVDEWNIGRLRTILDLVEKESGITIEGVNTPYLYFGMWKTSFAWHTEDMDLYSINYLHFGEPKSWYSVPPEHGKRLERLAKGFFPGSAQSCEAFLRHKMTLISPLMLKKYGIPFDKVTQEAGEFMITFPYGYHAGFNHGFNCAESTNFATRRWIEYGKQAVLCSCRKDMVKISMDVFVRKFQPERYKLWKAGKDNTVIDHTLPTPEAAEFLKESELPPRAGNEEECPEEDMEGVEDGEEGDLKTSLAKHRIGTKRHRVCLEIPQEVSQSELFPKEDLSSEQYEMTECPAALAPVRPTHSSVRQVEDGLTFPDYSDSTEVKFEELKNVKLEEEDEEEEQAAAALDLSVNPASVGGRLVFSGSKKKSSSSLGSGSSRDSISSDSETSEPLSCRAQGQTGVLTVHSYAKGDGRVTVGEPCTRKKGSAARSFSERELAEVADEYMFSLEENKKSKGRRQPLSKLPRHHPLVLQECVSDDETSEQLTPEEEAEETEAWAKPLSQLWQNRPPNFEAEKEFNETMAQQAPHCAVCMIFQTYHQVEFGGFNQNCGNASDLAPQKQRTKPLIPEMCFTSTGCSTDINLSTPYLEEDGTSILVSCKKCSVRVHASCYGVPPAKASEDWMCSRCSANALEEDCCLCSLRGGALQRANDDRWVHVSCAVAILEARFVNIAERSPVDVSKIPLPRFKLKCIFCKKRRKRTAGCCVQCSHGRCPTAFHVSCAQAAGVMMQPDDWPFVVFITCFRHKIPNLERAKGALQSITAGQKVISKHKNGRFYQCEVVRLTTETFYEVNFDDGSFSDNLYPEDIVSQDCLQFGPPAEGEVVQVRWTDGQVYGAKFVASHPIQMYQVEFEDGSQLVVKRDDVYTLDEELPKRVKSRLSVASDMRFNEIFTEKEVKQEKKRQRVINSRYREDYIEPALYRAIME
Sfp inh: inhibitors of Bacillus subtilis Sfp phosphopantetheinyl transferase; Q9F4F7; 310,000 compounds, 3.5% hits; Biochemical Sfp PPTase activity, qHTS; Potency, µM, for the others: largest response in the series, negative = inhibition, actives largely listed as inhibitors;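 note: the enzyme is Sfp with the accession as filed and its product quenches rhodamine fluorescence; 0% = enzyme reaction without inhibitor and -100% = no enzyme wells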
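Buffer: 50 mM Hepes-Na pH 7.6, 10 mM MgCl2, 0.01% Nonidet P-40, 0.01% BSA. Enzyme 15 nM, pre-exposed to compound 15 min; substrates then added and fluorescence change tracked over 30 min.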
BAZ2B inh: inhibitors of human BAZ2B bromodomain; Potency, µM (doses to about 114 µM), for the others: at the highest dose activity change, negative = inhibition, usual class: inhibitors; AID 504333; 360,000 compounds, 4.4% hits; Q9UIF8; AlphaScreen BAZ2B-H3K14Ac peptide displacement; note: % is set by controls: 0 for no effect and ±100 for the full control effect; nearly all actives have a fitted effect of over 60% in size
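AlphaScreen displacement: compounds (up to 110uM) incubated 30 min at room temperature with a preformed 50 nM BAZ2B/50 nM biotinylated H3K14Ac peptide complex in PBS pH 7.4 with Tween-20. Donor and acceptor beads at 10 ug/mL final added, 20 min light-protected before reading.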
An asterisk follows results filed as active; ? = inconclusive; nt = no result given; ! = not confirmed by another sample; [ ] = dose if it differs, or a comment. Calls come from the whole dose curve; as a rule, active = well fitted curve in the direction sought with a large enough effect; inconclusive = small, poorly fitted or top-dose-only effect, or another doubt; inactive = no such curve, though single readings can be large; an effect the other way counts as inactive or inconclusive. Potency is the fitted concentration of half-maximal effect.

SMILES	G9a inh	L3MBTL1 block	HP1b binding inh	JMJD2A Tudor inh	Sfp inh	BAZ2B inh
O=c1[nH]c(O)c(N=Nc2ccc3c(c2)OCCO3)c(=O)[nH]1	50µM*	-24%	-23%	?	17%	?
CN1C(=O)C(=Cc2ccc(N(C)C)c([N+](=O)[O-])c2)C(=O)N(C)C1=O	117%[59 µM]	nt	nt	nt	56µM*	14%
COc1ccccc1N1CCN(Cc2ccc(F)cc2)CC1	-34%	nt	27%	-20%	6%	-11%
O=C1CC2OCC=C3CN4CC[C@]56c7ccccc7N1C5C2[C@H]3C[C@H]46 (stereo partly drawn)	17%[59 µM]	nt	nt	nt	26%	nt
CC(C)CCNC(=O)CN1C(=O)CN=C(c2ccccc2)c2ccccc21	-8%[12.7 µM]	nt	10%	-14%	3%	1%
Cc1cc(O)c2c(c1)C(=O)c1cc(O)cc(O)c1C2=O	1.7µM*	nt	?	45µM*	-3%	nt
CCOC(=O)c1sc(=NC(=O)c2ccc(C)c(C)c2)n(C)c1C	11%[59 µM]	nt	-10%	20µM*	19%	-5%
C=CCn1c(O)c(C(C)=Nc2ccc(C(=O)OCC)cc2)c(=O)[nH]c1=O	?	nt	30%	5%	-29%	79µM*
COc1ccc(N(C)C(=O)Cn2c(=O)oc3ccccc32)c(OC)c1	45µM*	nt	?	0%	5%	-2%
CN1C(=O)C(=Cc2ccccc2Oc2ccc(Cl)cc2)C(=O)N(C)C1=O	-22%[59 µM]	9%	123%	45%	?	93%
Nc1c(C(=O)NC2CCCC2)c2nc3ccccc3nc2n1CC1CCCO1 (stereo not drawn)	166%	1%	232%	107%	-13%	122%
O=[N+]([O-])/C=C1\NCCN1Cc1ccc(Cl)nc1	50µM*!	1%	-25%	-12%	-10%	5%
Oc1c(Br)cc(Br)cc1Br	8%[0.501 µM]	-8%	3%	-24%	2%	-10%
O=C(COc1ccccc1)N1CCN(Cc2c[nH]c3ccccc23)CC1	13µM*	2%	-18%	7.9µM*	1%	nt
Cc1cccnc1	0%[0.501 µM]	5%	56%	-8%	nt	17%
COc1ccccc1CN1CCN(C(=O)COc2cccc(C)c2)CC1	?	4%	?	32µM*	-25%	50µM*
Cc1cccc(N2CCN(C(=O)C34CC5CC(CC(C5)C3)C4)CC2)c1C	1.6µM*	nt	57%	-7%	10%	-15%
COc1cc(/C=C2\C(=O)NC(=O)N(CCc3ccc(F)cc3)C2=O)ccc1O	40µM*	4%	32%	-10%	?	0%
O=c1[nH]c(N2CCN(Cc3ccc4c(c3)OCO4)CC2)nc2c1CCC2	1%[12.7 µM]	nt	40%	-12%	25%	4%
CNC(=O)Oc1ccc2c(c1)[C@@]1(C)CCN(C)[C@@H]1N2C	8%[21.5 µM]	nt	nt	nt	7%	nt
CC(C)(C)NC(=O)N1c2ccccc2Sc2ccccc21	7%	nt	53%	-4%	-4%	3%
O=C(CN1CCCCC1)c1cccc(Br)c1	8.9µM*	1%	45%	-5%	-2%	-4%
CN[C@H](C)[C@H](O)c1ccccc1	1%[59 µM]	nt	18%	-19%	8%	-7%
O=C(Cc1ccc(N(CCCl)CCCl)cc1)NC(Cc1ccc(Cl)cc1)C(=O)O (stereo not drawn)	?	5%	45%	-10%	12%	-9%
O=C1NC(=O)N(c2ccccc2)C(=O)/C1=C\c1ccc([N+](=O)[O-])s1	8.9µM*	nt	16µM*	22µM*	13µM*	35µM*
[Cl][In]([Cl])[Cl]	0%[59 µM]	nt	nt	nt	45µM*	nt
O=C1Nc2ccccc2C1Cc1nc2ccccc2c(=O)n1-c1ccccc1 (stereo not drawn)	-35%	nt	0%	-20%[11.4 µM]	-5%	79µM*
CC(=O)OO	26%[59 µM]	nt	nt	nt	15%	nt
COc1ccc(OCC(=O)N2CCN(C/C=C/c3ccccc3)CC2)cc1	4%	-5%	42%	-29%	13%	-27%
